Records with an inconclusive call do not appear. Calls of active or inactive are those of the source. Calls follow the shape of the dose curve; as a rule, active = well fitted cell-killing curve with a large enough effect; inconclusive = small, poorly fitted or top-dose-only effect; inactive = no such curve, though single readings can be large or run the other way.
assay: Quantitative High-Throughput drug screen in 47 multiple myeloma cell lines against the NCATS MIPE library collection: JIM3_ECACC cell viability assay (AID 1918963; also: nearly all actives have a fitted effect of over 35% in size); settings: JIM3 myeloma viability, CellTiter-Glo ATP, 48 h; series mostly up to 45.8 µM
Description: PI: Beverly A. Mock Ph.D.
Laboratory of Cancer Biology and Genetics,
Center for Cancer Research, National Cancer Institute,
National Institute of Health, Bethesda, Maryland
Drug resistance and disease progression are common in multiple myeloma (MM) patients, underscoring the need for new therapeutic combinations. […] We hypothesized that effective combinations would reduce MYC expression and enhance p16 activity. […] These preclinical data identify potentially useful drug combinations for evaluation in drug-resistant MM and reveal potential mechanisms of combined drug sensitivity.
Described herein is the primary MIPE qHTS used to cherrypick compounds. Validated compounds were then further tested for potential synergistic activiy.
[1] Peat TJ, Gaikwad SM, Dubois W, Gyabaah-Kessie N, Zhang S, Gorjifard S, Phyo Z, Andres M, Hughitt VK, Simpson RM, Miller MA, Girvin AT, Taylor A, Williams D, D'Antonio N, Zhang Y, Rajagopalan A, Flietner E, Wilson K, Zhang X, Shinn P, Klumpp-Thomas C, McKnight C, Itkin Z, Chen L, Kazandijian D, Zhang J, Michalowski AM, Simmons JK, Keats J, Thomas CJ, Mock BA. Drug combinations identified by high-throughput screening promote cell cycle transition and upregulate Smad pathways in myeloma. Cancer Lett. 2023 Aug 1;568:216284. doi: 10.1016/j.canlet.2023.216284. Epub 2023 Jun 24. PMID: 37356470; PMCID: PMC10408729.
SEQUENCE No. (e.g., 1, 2, 3, etc.); […] (e.g., Cells, Incubation, Reagent, etc.); VALUE and DESCRIPTION.
1; Cells; 5 uL; white, solid bottom 1536-well Greiner assay plate.
2; Compounds; 23 nL; Kalypsis pin tool (Wako USA) equipped with a 1536-well pin head to transfer to the assay plates.
3; Incubation; 48 hours; 37C incubation.
4; Reagent;5uL; CellTiter Glo (Promega).
5; Detector; 425V; Luminescence; Viewlux PerkinElmer.
NOTES (numbers refer to Sequence numbers above)
1. The cell-based screening methods employed in this study were like those previously published. Briefly, the corresponding myeloma cell lines were screened in 1,536-well plates with 500 cells, 5-uL per well for inhibition of cell viability (assessed by measuring ATP levels with CellTiterGlo).
2. NCATS MIPE 4.0 library of approved and investigational drugs were added using the Kalypsis pin tool. Wells treated with DMSO only for 100% viability and media only wells for 0% viability were used as controls.
3. The assay plates were covered and incubated for 48 hours in a 37C, 5% CO2 incubator with controlled humidity.
4. After 48 hours, CellTilter-GloTM luminescent substrate mix (Promega) reagent was added to the assay plate and plates we incubated for 5 min at room temperature.
5. Signal was measured as median relative luminescence units on a ViewLux (PerkinElmer) multiplate reader.
[1] Heske CM, Davis MI, Baumgart JT, Wilson K, Gormally MV, Chen L, Zhang X, Ceribelli M, Duveau DY, Guha R, Ferrer M, Arnaldez FI, Ji J, Tran HL, Zhang Y, Mendoza A, Helman LJ, Thomas CJ. Matrix Screen Identifies Synergistic Combination of PARP Inhibitors and Nicotinamide Phosphoribosyltransferase (NAMPT) Inhibitors in Ewing Sarcoma. Clin Cancer Res. 2017 Dec 1;23(23):7301-7311. doi: 10.1158/1078-0432.CCR-17-1121. Epub 2017 Sep 12. PMID: 28899971; PMCID: PMC6636827.
Potency is read from the fitted curve at half-maximal effect.

Structure (SMILES)	Potency
C=C1CCC2[C@](C)(CO)C(O)CC[C@]2(C)C1CC=C1C(=O)OCC1O (stereo not given in full)	inactive
CCN(CC)CCNC(=O)c1c(C)[nH]c(C=C2C(=O)Nc3ccc(F)cc32)c1C	2150 nM (active)
O=c1[nH]c(=O)n([C@H]2C[C@@H](O)[C@@H](CO)O2)cc1C=CBr	inactive
CCC(C(=O)O)C1CCC(C)C(C(C)C(O)C(C)C(=O)C(CC)C2OC3(C=CC(O)[C@@]4(CC[C@](C)(C5CC[C@@](O)(CC)C(C)O5)O4)O3)C(C)CC2C)O1 (stereo not given in full)	1480 nM (active)
CC(=O)N[C@@H]1[C@H](O[C@@H]2c3ccc(c(Cl)c3)Oc3cc4cc(c3O[C@H]3O[C@H](CO)[C@@H](O)[C@H](O)[C@H]3NC(=O)CCCCCCCC(C)C)Oc3ccc(cc3Cl)C[C@H]3NC(=O)[C@H](N)c5ccc(O)c(c5)Oc5cc(O)cc(c5)[C@H](NC3=O)C(=O)N[C@H]4C(=O)N[C@H]3C(=O)N[C@@H]2C(=O)N[C@@H](C(=O)O)c2cc(O)cc(O[C@H]4O[C@H](CO)[C@@H](O)[C@H](O)[C@H]4O)c2-c2cc3ccc2O)O[C@H](CO)[C@@H](O)[C@@H]1O	inactive
NC(=O)N1CCC(CC(=O)N2CCC([C@H]3c4ncc(Br)cc4CCc4cc(Cl)cc(Br)c43)CC2)CC1	18700 nM (active)
CC1(C)CC(O)CC(C)(C)N1[O]	inactive
CN1[C@H]2CC(OC(=O)[C@@H](CO)c3ccccc3)C[C@H]1[C@H]1O[C@H]12 (stereo not given in full)	inactive
C#C[C@]1(O)CC[C@@H]2[C@@H]3CCc4cc(O)ccc4[C@H]3CC[C@@]21C	20900 nM (active)
C=CC(=O)N1CCc2ccc(-n3c(=O)ccc4cnc5ccc(-c6cnn(C)c6)cc5c43)cc21	2960 nM (active)
C=C1C(=O)O[C@H]2[C@@H]1CCC(C)=CCC[C@@]1(C)O[C@@H]21	2960 nM (active)
Oc1cc2c(cc1O)C1c3ccc(O)c(O)c3OCC1(O)C2 (stereo not given)	inactive
CCCCCCCCc1ccc(CCC(N)(CO)CO)cc1	13200 nM (active)
O=C(C=CC#Cc1cccc(NS(=O)(=O)c2ccccc2)c1)NO	5260 nM (active)
COc1ccnc2[nH]cc(C(=O)C(=O)N3CCN(C(=O)c4ccccc4)C[C@@H]3C)c12	inactive
COc1cc(OC)c(C=CS(=O)(=O)Cc2ccc(OC)c(NCC(=O)O)c2)c(OC)c1	209 nM (active)
CCN(C(=O)c1c(O)c2c(Cl)cccc2n(C)c1=O)c1ccccc1	inactive
C[C@@]12C(=O)OC(=O)[C@@]1(C)C1CCC2O1	1870 nM (active)
N#Cc1c(NC(=O)c2cccc3ccccc23)sc2c1CCCC2	209 nM (active)
COc1cc(C)c(C=CC(C)=CC=CC(C)=CC(=O)O)c(C)c1C	166 nM (active)

Structure (SMILES)	Potency
CC(C=CC1=C(C)CCCC1(C)C)=CC=CC(C)=CC(=O)Nc1ccc(O)cc1	5400 nM (active)
OC[C@@H](O)[C@@H](O)[C@H](O)[C@@H](O)CO	inactive
COc1cc2c(cc1OC)[C@@H]1C(=O)c3ccc4c(c3O[C@@H]1CO2)C=CC(C)(C)O4	8330 nM (active)
Nc1nc2c(c(=O)[nH]1)N(C=O)[C@H](CNc1ccc(C(=O)N[C@@H](CCC(=O)O)C(=O)O)cc1)CN2	inactive
CC(C)NC[C@@H](C(=O)N1CCN(c2ncnc3c2[C@H](C)C[C@H]3O)CC1)c1ccc(Cl)cc1	1660 nM (active)
CC1(C)[C@H](O[C@H]2O[C@H](C(=O)O)[C@@H](O)[C@H](O)[C@H]2O[C@@H]2O[C@H](C(=O)O)[C@@H](O)[C@H](O)[C@H]2O)CC[C@@]2(C)[C@H]1CC[C@]1(C)[C@H]2C(=O)C=C2[C@H]3C[C@@](C)(C(=O)O)CC[C@]3(C)CC[C@]21C	inactive
CC(C)C[C@H](NC(=O)[C@@H](NC(=O)c1cccc(-c2ccccc2)n1)[C@@H](C)O)B(O)O	37.2 nM (active)
CC(C)OC(=O)[C@H](C)N[P@](=O)(OC[C@H]1O[C@@H](n2ccc(=O)[nH]c2=O)[C@](C)(F)[C@H]1O)Oc1ccccc1	inactive
O=C(O)c1ccc(Nc2ncc3c(n2)-c2ccc(Cl)cc2C(c2c(F)cccc2F)=NC3)cc1	4690 nM (active)
C[C@@]12C[C@@]3(O)O[C@@H](O1)[C@]1(COC(=O)c4ccccc4)[C@@H]3C[C@@]12O[C@@H]1O[C@H](CO)[C@@H](O)[C@H](O)[C@@H]1O	inactive
CNC(=O)c1ccc(Nc2cc(Nc3ccccc3S(=O)(=O)C(C)C)c3cc[nH]c3n2)nc1	1180 nM (active)
CC(C(C)N1CC(=O)NC(=O)C1)N1CC(=O)NC(=O)C1 (stereo not given)	inactive
Nc1ccc(C(=O)Nc2cccc(-c3nc(N4CCOCC4)c4oc5ncccc5c4n3)c2)cn1	4180 nM (active)
NC(=O)c1ncn([C@@H]2O[C@H](CO)[C@@H](O)[C@@H]2O)c1O	inactive
CN[C@H](CC(C)C)C(=O)N[C@H]1C(=O)N[C@@H](CC(N)=O)C(=O)N[C@@H]2C(=O)N[C@H]3C(=O)N[C@H](C(=O)N[C@H](C(=O)O)c4cc(O)cc(O)c4-c4cc3ccc4O)[C@H](O)c3ccc(c(Cl)c3)Oc3cc2cc(c3O[C@@H]2O[C@H](CO)[C@@H](O)[C@H](O)[C@@H]2O[C@H]2C[C@](C)(N)[C@H](O)[C@H](C)O2)Oc2ccc(cc2Cl)[C@H]1O	inactive
C=Cc1c(C)c2cc3nc(cc4[nH]c(cc5nc(cc1[nH]2)C(C)=C5CCC(=O)O)c(CCC(=O)OC)c4C)[C@@]1(C)C3=CC=C(C(=O)OC)[C@H]1C(=O)OC	418 nM (active)
C=CC(=O)Nc1ccc2ncnc(Nc3ccc(OCc4cccc(F)c4)c(Cl)c3)c2c1	743 nM (active)
FC(F)c1nc2ccccc2n1-c1nc(N2CCOCC2)nc(N2CCOCC2)n1	372 nM (active)
COc1cccc2c1C(=O)c1c(O)c3c(c(O)c1C2=O)C[C@@](O)(C(=O)CO)C[C@H]3O[C@H]1C[C@H](N)[C@H](O)[C@H](C)O1	332 nM (active)
CC(C)(N)c1ccc(-c2nc3ccccc3nc2-c2ccccc2)cc1	18700 nM (active)

Source: PubChem BioAssay (NCATS)
